# Tau ThT inhib: tau fibrillization inhibition (ThT binding); recombinant tau K18 P301L, heparin-induced fibrillization, ThT fluorescence; Potency, µM (titrated, usually from 57.4 µM), without a hit: at the highest dose activity, negative = inhibition, hits mostly inhibitors; 270,000 compounds, 2.1% hits; further: nearly all actives have a fitted effect of over 55% in size
# Target sequence (P10636 561-689 P618L limits assumed): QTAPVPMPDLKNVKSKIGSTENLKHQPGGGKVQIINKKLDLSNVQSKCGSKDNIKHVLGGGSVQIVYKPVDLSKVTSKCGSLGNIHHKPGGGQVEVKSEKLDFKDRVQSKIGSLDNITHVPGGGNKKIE
#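 Heparin-induced (20 uM) aggregation of recombinant human K18 P301L tau, 15 uM unlabeled with 0.24 uM labeled, pH 7 acetate buffer, 6 hr at 37 C with compound. Fibrils quantified by 30 uM ThT fluorescence after 1 hr ambient incubation.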
# TRb SRC2 PPI: TRbeta-SRC2 interaction inhibition; P10828; TRbeta-SRC2 peptide binding, fluorescence polarization; receptor liganded with 1 µM T3; Potency, µM (titrated, usually from 106 µM), for the others: top-dose activity change, negative = inhibition, most hits filed as inhibitors; 280,000 compounds, 0.065% hits; AID 1469;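 further: plate controls were bound peptide for no effect and peptide without receptor for full effect; nearly all actives have a fitted effect of over 50% in size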
#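 TRb LBD 0.6 uM + Texas Red SRC2 peptide 20 nM, 1 uM T3, Tris buffer w/ 5% DMSO; compound pinned, 5 h RT; FP read ex 555/em 632; normalized to unbound and bound controls.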
# RGS12 GoLoco inh: blocks human Gai1 binding to RGS12 GoLoco peptide, red readout; Gai1:RGS12 GoLoco peptide FP, rhodamine, 10 min; Potency, µM (top dose mostly 61.6 µM), for the others: at the top dose activity, negative = inhibition, usual class: inhibitors; P63096; 230,000 compounds, 0.44% hits; AID 880; active means well fitted inhibition curve with a large enough effect, not every such curve was filed as active; inactive means no such curve, though single readings can be large or run the other way; further: nearly all actives have a fitted effect of over 30% in size
# Target sequence (P63096 whole entry, looked up): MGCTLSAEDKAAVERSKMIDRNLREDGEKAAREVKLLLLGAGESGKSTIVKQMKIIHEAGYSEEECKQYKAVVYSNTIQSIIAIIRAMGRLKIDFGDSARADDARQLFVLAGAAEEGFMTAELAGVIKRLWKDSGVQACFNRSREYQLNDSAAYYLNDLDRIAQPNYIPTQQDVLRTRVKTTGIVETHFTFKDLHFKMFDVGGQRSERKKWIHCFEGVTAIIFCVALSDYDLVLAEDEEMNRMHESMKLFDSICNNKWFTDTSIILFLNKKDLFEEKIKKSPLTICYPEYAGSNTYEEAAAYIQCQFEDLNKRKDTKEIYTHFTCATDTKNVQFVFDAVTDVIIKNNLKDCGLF
# Tau fibril FP: tau fibrillization inhibition (FP); 280,000 compounds, 0.39% hits; AID 1468; P10636; K18 P301L tau heparin fibrillization, Alexa594 FP, 6 h; Potency, µM (doses to about 57.7 µM), for the others: at the top dose activity, negative = inhibition, usual class: inhibitors; further: nearly all actives have a fitted effect of over 55% in size
#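 Compound effects on tau fibrillization are measured by Alexa 594 fluorescence polarization (ex 555, em 632 nm). K18 P301L tau is used at 15 uM with 0.24 uM labeled tracer, and 20 uM heparin induces aggregation over 6 hr at 37 C.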
# TexasRed fluor: Texas Red fluorescence interference in TRb-SRC2 counter-screen. Potency, µM (top dose mostly 106 µM), for the others: at the top dose fluorescence change, negative = quenching. 280,000 compounds, 0.29% hits. TRb/SRC2 Texas Red total fluorescence interference. AID 1479; active means well fitted curve in either direction with a large enough effect; inconclusive means small, poorly fitted or top-dose-only effect
#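 Flags fluorescent or light-absorbing compounds by total fluorescence, S + 2P, at 555 nm excitation and 632 nm emission. Mixture: 20 nM Texas Red SRC2 peptide, 0.6 uM human TRb LBD, 1 uM T3, 5% DMSO; compound exposure 5 h at ambient temperature.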
# Tau fluor counter: counter-screen for tau fibril formation inhibitors; tau K18 P301L (four-repeat tau fragment) Alexa594 fluorescence, heparin fibrillization; 280,000 compounds, 0.93% hits; Potency, µM (highest dose often 57.7 µM), for inactives: at the highest dose activity change, negative = decrease; further: nearly all actives have a fitted effect of over 55% in size
#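 Human K18 P301L tau (15 uM unlabeled plus 0.24 uM Alexa 594-labeled, final) in 100 mM sodium acetate pH 7 was mixed with compound and 20 uM heparin and incubated 6 hr at 37 C.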
# An asterisk follows results filed as active; u = inconclusive; x = no result shown; [ ] = remark or other dose. Most compounds without a hit are left out; they make up all but 3.2% or so of the library. Unless noted, the call rests on the fitted dose curve; in most records, active means well fitted curve in the direction sought with a large enough effect; inconclusive means small, poorly fitted or top-dose-only effect, or another doubt; inactive means no such curve, though single readings can be large; an effect the other way counts as inactive or inconclusive. Unless noted, on the % scale 0 is the no-effect control and ±100 the full control effect; potency means the concentration at half of the fitted maximal effect.
SMILES,Tau ThT inhib,TRb SRC2 PPI,RGS12 GoLoco inh,Tau fibril FP,TexasRed fluor,Tau fluor counter
COc1ccccc1-c1nccc(NCc2cccs2)n1,x,x,-5.1%,x,x,x
COc1cc(NC(=O)Nc2cccc(-c3noc(C)n3)c2)cc(OC)c1OC,u,2.2%,x,16.8%,-3.0%,12.6µM*[quencher]
O=[N+]([O-])c1cccc(N/N=C/c2cccc3ccccc23)c1,u,-1.2%,-3.2%,-2.1%,-36.2%,8.91µM*[quencher]
O=C1C2C(c3ccccc3)CC=CC2C(c2cccc([N+](=O)[O-])c2)N1Cc1ccccc1 (stereo unspecified),x,4.7%,x,x,-1.8%,x
NC(=O)c1ccc(N=Nc2c(O)c3ccccc3[nH]c2=O)cc1,0.501µM*,-17.0%,-72.6%,u,-0.5%,-19.4%
Cc1ccccc1NC(=O)CSc1ccc(-c2ccco2)nn1,-8.3%,2.6%,2.7%,4.4%,-4.0%,-4.9%
CCCCc1c(CCC)c(=N)c2ccccc2n1C,-8.6%,-10.9%,11.2µM*,-8.1%,-1.5%,-6.7%
O=C1C=C(Nc2ccccc2)C(=O)c2ccccc21,u,9.6%,43.4%,3.7%,0.0%,-22.5%
COc1ccc(-c2cnnc(N/N=C/c3ccc(C)o3)n2)cc1,2.82µM*,0.3%,23.7%,9.5%,-3.2%,-29.9%
O=C(Nc1ccc([N+](=O)[O-])cc1)Nc1ccc2[nH]c(=O)[nH]c2c1,8.91µM*,41.5%,28.9%,23.2%,-35.1%,8.91µM*[quencher]
COc1cc(OC)c(C(=O)/C=C/c2ccccc2)c(O)c1O,12.6µM*,-3.2%,6.0%,5.0%,-5.0%,-27.9%
Nc1ccn([C@H]2O[C@H](CO)[C@@H]3[O][Sn]([c]4ccccc4)([c]4ccccc4)[O][C@H]32)c(=O)n1,x,x,-5.6%[14.2 µM],x,x,x
Nc1c(S(=O)(=O)c2cccs2)c2nc3ccccc3nc2n1/N=C/c1cccc(O)c1,-0.3%,3.9%,-0.4%,7.94µM*,-1.1%,3.16µM*[quencher]
CCN=c1scc(-c2cccs2)n1/N=C/c1cc(OC)ccc1O,u,5.4%,-2.1%,u,-1.6%,u
COc1cccc(-c2nnc3n2N=C(c2ccc(OC)cc2OC)CS3)c1,x,-4.7%,x,x,-0.6%,x
CC(C)C[C@H](NC(=O)[C@H](CCCCN)NC(=O)CNC(=O)[C@H](CC(C)C)NC(=O)[C@@H](NC(=O)[C@@H]1CSSC[C@H](N)C(=O)N[C@@H](CO)C(=O)N[C@@H](CC(N)=O)C(=O)N[C@@H](CC(C)C)C(=O)N[C@@H](CO)C(=O)N[C@@H]([C@@H](C)O)C(=O)N1)C(C)C)C(=O)N[C@@H](CO)C(=O)N[C@@H](CCC(N)=O)C(=O)N[C@@H](CCC(=O)O)C(=O)N[C@@H](CC(C)C)C(=O)N[C@@H](Cc1cnc[nH]1)C(=O)N[C@@H](CCCCN)C(=O)N[C@@H](CC(C)C)C(=O)N[C@@H](CCC(N)=O)C(=O)N[C@H](C(=O)N[C@@H](Cc1ccc(O)cc1)C(=O)N1CCC[C@H]1C(=O)N[C@@H](CCCNC(=N)N)C(=O)N[C@H](C(=O)N[C@@H](CC(N)=O)C(=O)N[C@H](C(=O)NCC(=O)N[C@@H](CO)C(=O)NCC(=O)N[C@H](C(=O)N1CCC[C@H]1C(N)=O)[C@@H](C)O)[C@@H](C)O)[C@@H](C)O)[C@@H](C)O,x,10.1%,x,x,3.0%,x
CCOc1ccc(Nc2nc(N)c(C(=O)c3ccccc3Cl)s2)cc1,u,-1.7%,x,2.7%,-1.9%,15.8µM*[quencher]
COc1cc2c(cc1OC)CC(=O)N(C)CC2,5.6%,-2.4%,2.8%,2.1%,-3.0%,8.9%
N#Cc1cc(Sc2ccccn2)c([N+](=O)[O-])cc1C#N,14.1µM*,6.9%,225.6%,-16.6%,-23.6%,u
COC(=O)[C@H]1O[C@@H](c2cc(OC)c(C)c(OC)c2OCc2ccccc2)[C@H](C)[C@@H]2O[C@]12C,1.0%,8.6%,6.7%,-0.6%,-2.5%,-2.8%
O=C(Nc1ccc2nc(SCCOc3ccccc3Cl)sc2c1)c1cccs1,12.5%,7.3%,x,10µM*,9.4%,u
CC(=O)C1=C(O)C=C2Oc3c(C(C)=O)c(O)c(C)c(O)c3C2(C)C1=O (stereo unspecified),-8.0%,5.7%,13.8%,-11.4%,-0.4%,-17.8%
CC[C@H](C)[C@H](NC(=O)[C@H](CCC(=O)O)NC(=O)CNC(=O)[C@@H](NC(=O)[C@@H]1CCCN1C(=O)[C@@H](NC(=O)[C@@H]1CCCN1C(=O)[C@@H]1CCCN1C(=O)[C@H](CC(N)=O)NC(=O)[C@H](CC(N)=O)NC(=O)[C@@H](NC(=O)[C@H](CCSC)NC(=O)[C@H](Cc1c[nH]c2ccccc12)NC(=O)CNC(=O)[C@@H](NC(=O)[C@H](CCC(N)=O)NC(=O)[C@@H](N)CCC(=O)O)[C@@H](C)CC)[C@@H](C)O)[C@@H](C)CC)C(C)C)C(=O)O,x,-0.8%,x,x,-2.6%,x
Oc1ccc(/C=N\Nc2nncc(-c3ccccc3)n2)cc1,x,1.0%,12.2%,6.2%,-2.6%,u
CC(=O)Nc1ccc(C2Sc3ccccc3NC3=C2C(=O)c2ccccc23)cc1 (stereo unspecified),u,3.3%,x,u,-4.7%,11.2µM*[quencher]
SMILES,Tau ThT inhib,TRb SRC2 PPI,RGS12 GoLoco inh,Tau fibril FP,TexasRed fluor,Tau fluor counter
Cc1ccc2nc(-c3ccc(N)cc3)sc2c1,5.62µM*,-0.1%,9.5%,7.7%,-4.9%,u
COc1cccc(Nc2ncc3nc(-c4ccccc4)c(=O)n(Cc4cccs4)c3n2)c1,x,x,5.3%,x,x,x
CCOC(=O)C1(C)C=C(Nc2ccc(OC)cc2)C(=O)N1c1ccc(OC)cc1 (stereo unspecified),4.2%,-13.1%,-35.3%,2.4%,-0.4%,-0.7%
Oc1cccc(C=NCc2ccccc2)c1O,7.94µM*,u,65.7%,u,-3.8%,u
CSCC[C@H](NC(=O)[C@H](Cc1ccccc1)NC(=O)[C@H](Cc1cnc[nH]1)NC(=O)CNC(=O)[C@@H](NC(=O)[C@H](C)NC(=O)[C@H](Cc1c[nH]c2ccccc12)NC(=O)[C@H](CCC(N)=O)NC(=O)[C@@H]1CCCN1C(=O)[C@@H](NC(=O)[C@@H]1CCC(=O)N1)C(C)C)C(C)C)C(N)=O,x,0.8%,x,x,-4.0%,x
COc1ccc(N=Cc2c(O)c3ccccc3n2C(C)=O)cc1,15.8µM*,-5.1%,-77.5%,u,-3.3%,u
COC(=O)C(C)Sc1nnc2cc(C)c3cc(C)cc(C)c3n12 (stereo unspecified),-11.3%,-29.1%,x,-3.4%,0.0708µM*[quencher],-11.3%
CC(C)c1ccc(S(=O)(=O)c2cnc(SCC(=O)Nc3cccc(C(F)(F)F)c3)nc2N)cc1,u,14.6%,x,12.6µM*,4.0%,u
CNC(=O)COc1ccc(Nc2nnc(-c3ccc(C)c(S(=O)(=O)NC(C)(C)C)c3)c3ccccc23)cc1,u,-8.3%,x,8.7%,0.199µM*[quencher],u
O=c1[nH]c2[nH]c(=S)[nH]c(=S)c2[nH]1,x,x,-19.4%[14.2 µM],x,x,x
OC1c2ccccc2N=C2CCCN21 (stereo unspecified),x,-1.9%,x,x,0.8%,x
COc1cc(/C=C2\SC(=O)N(c3ccccc3Cl)C2=O)cc([N+](=O)[O-])c1O,3.98µM*,5.6%,-3.3%,-11.3%,-10.1%,15.8µM*[quencher]
COC(=O)[C@H](CC(C)C)NC(=O)c1ccc(NC[C@@H](N)CS)cc1-c1cccc2ccccc12,x,2.1%,x,x,2.6%,x
CN1CCN(c2cc3c(c4c2[nH]c2ccccc24)C(=O)CC(C)(C)C3)CC1,u,-7.8%,9.9%,u,-4.8%,14.1µM*[quencher]
C[Si](C)(C)C#Cc1ccccc1NC(=S)Nc1ccccc1,u,0.9%,0.0%,-12.6%,-7.1%,u
CC(Sc1nnc(Nc2ccccc2)s1)C(=O)NC1CCCc2ccccc21 (stereo unspecified),7.7%,-0.9%,17.4%,5.4%,-22.7%,1.5%
